In the supplement of paper PMC10849652:
About 7,900 targets were measured; listed, in parts, are those with a hit and a random draw of the rest. About 0.6% of all pairs of compound and target were hits.

Assays:
Assay in all cases: log2 fold change, soluble protein after heating vs DMSO (PISA); higher = thermal stabilisation; K562 cells, 10 uM, 30 min; active = over 0.2 and 3.5 SD of the protein, either way, in both replicates (recomputed)
[1] = compound: COC1=CC=C(C=C1)CN2C=CC3=C2C=C(C=C3)C(=O)NO
In short: (§1)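 K562 cells (2×10^6 cells/mL) were treated with 10 μM compound for 30 min, and aliquots were heated for 3 min over 48°C-58°C. Pooled aliquots were extracted in PBS with 0.5% NP-40 at 4°C, and the supernatant after 21,000xg for 90 min was measured by TMTpro 16plex LC-MS/MS with channel sums equalised. Reported thermal stability, relative to control samples and from duplicates, is a log2 fold change.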

[2] = compound: CO[C@H]1C[C@@H]2CC[C@@H](C)[C@@](O)(O2)C(=O)C(=O)N2CCCC[C@H]2C(=O)O[C@H]([C@H](C)C[C@@H]2CC[C@H](n3cnnn3)[C@H](OC)C2)CC(=O)[C@H](C)/C=C(\C)[C@@H](O)[C@@H](OC)C(=O)[C@H](C)C[C@H](C)/C=C/C=C/C=C/1C [zotarolimus]
In short: as §1

[3] = compound: COc1cc(C(=O)O)ccc1NC(=O)[C@@H]1N[C@@H](CC(C)(C)C)[C@](C#N)(c2ccc(Cl)cc2F)[C@H]1c1cccc(Cl)c1F [idasanutlin]
In short: as §1

[4] = compound: COc1cc(Nc2ncc3c(n2)-c2ccc(Cl)cc2C(c2c(F)cccc2OC)=NC3)ccc1C(=O)O [alisertib]
In short: as §1

[5] = compound: COc1cc2nc(-c3cc(F)ccc3O)nc(N[C@@H]3CNC[C@H]3C(C)(C)O)c2cc1OC
In short: as §1

[6] = compound: COc1cc2ncnc(Nc3ccc(F)c(Cl)c3)c2cc1OCCCN1CCOCC1 [gefitinib]
In short: as §1

[7] = compound: COc1cccc2cc(-c3nc([C@H]4CC[C@H](C(=O)O)CC4)n4ncnc(N)c34)[nH]c12
In short: as §1

[8] = compound: CS(=O)(=O)CCNCc1ccc(-c2ccc3ncnc(Nc4ccc(OCc5cccc(F)c5)c(Cl)c4)c3c2)o1 [lapatinib]
In short: as §1

[9] = compound: CS(=O)(=O)N1CCN(Cc2cc3nc(-c4cccc5[nH]ncc45)nc(N4CCOCC4)c3s2)CC1 [pictilisib]
In short: as §1

[10] = compound: C[C@@H](Oc1cc(-c2cnn(C3CCNCC3)c2)cnc1N)c1c(Cl)ccc(F)c1Cl [crizotinib]
In short: as §1

[11] = compound: C[C@H](C1=CC=C(C=C1)C(=O)NC2=C3C=CNC3=NC=C2)N
In short: as §1

[12] = compound: C[C@H](Nc1ncnc2nc[nH]c12)c1cc2cccc(Cl)c2c(=O)n1-c1ccccc1 [duvelisib]
In short: as §1

[13] = compound: Cc1cc(Nc2cc(CN3CCOCC3)c3nc(C)c(Cc4ccc(Cl)cc4F)n3n2)n[nH]1 [gandotinib]
In short: as §1

[14] = compound: Cc1cc(Nc2cc(N3CCN(C)CC3)nc(Sc3ccc(NC(=O)C4CC4)cc3)n2)n[nH]1 [tozasertib]
In short: as §1

[15] = compound: Cc1cc(SCc2sc(-c3ccc(C(F)(F)F)cc3)nc2C)ccc1OCC(=O)O
In short: as §1

[16] = compound: Cc1ccc(-n2nc(C(C)(C)C)cc2NC(=O)Nc2ccc(OCCN3CCOCC3)c3ccccc23)cc1 [doramapimod]
In short: as §1

[17] = compound: Cc1ccc(C(=O)N(CCCN)[C@@H](c2nc3cc(Cl)ccc3c(=O)n2Cc2ccccc2)C(C)C)cc1 [ispinesib]
In short: as §1

[18] = compound: C[C@@H]1COCCN1C2=NC(=NC(=C2)C3(CC3)S(=O)(=O)C)C4=C5C=CNC5=CC=C4
In short: as §1

[19] = compound: CON(C)C(=O)N1N=C(c2cc(F)ccc2F)S[C@@]1(CCCN)c1ccccc1 [filanesib]
In short: as §1

[20] = compound: CS(=O)(=O)c1ccc(-c2cnc(N)c(C(=O)Nc3ccccc3)n2)cc1
In short: as §1

Measured: log2 fold change

MMADHC (UniProt Q9H3L0)
UniProt Q9H3L0, sequence (Q9H3L0 whole entry, looked up): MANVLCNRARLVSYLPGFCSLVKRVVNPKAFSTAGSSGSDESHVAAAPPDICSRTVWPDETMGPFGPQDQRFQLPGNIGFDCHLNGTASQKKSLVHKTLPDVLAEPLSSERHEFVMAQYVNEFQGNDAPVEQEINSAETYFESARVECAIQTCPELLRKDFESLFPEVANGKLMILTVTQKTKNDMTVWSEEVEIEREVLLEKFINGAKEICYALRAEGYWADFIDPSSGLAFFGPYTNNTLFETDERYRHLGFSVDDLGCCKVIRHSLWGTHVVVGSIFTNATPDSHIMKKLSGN
inactive: [1] -0.031 | [2] 0.102 | [3] -0.135 | [4] 0.006 | [5] 0.056 | [6] 0.305 | [7] 0.013 | [8] 0.176 | [9] -0.114 | [10] 0.065 | [11] 0.093 | [12] 0.007 | [13] -0.087 | [14] -0.001 | [15] 0.084 | [16] 0.099 | [17] -0.038

OXR1 isoform 2 (UniProt Q8N573)
inactive: [1] -0.175 | [2] -0.014 | [3] -0.009 | [5] 0.018 | [6] 0.014 | [8] -0.061 | [9] -0.073 | [10] -0.027 | [18] 0.187 | [11] -0.105 | [12] 0.024 | [13] -0.225 | [14] 0.005 | [15] 0.043 | [16] 0.022 | [17] -0.134

OGFOD2 (UniProt Q6N063)
UniProt Q6N063, sequence (Q6N063 whole entry, looked up): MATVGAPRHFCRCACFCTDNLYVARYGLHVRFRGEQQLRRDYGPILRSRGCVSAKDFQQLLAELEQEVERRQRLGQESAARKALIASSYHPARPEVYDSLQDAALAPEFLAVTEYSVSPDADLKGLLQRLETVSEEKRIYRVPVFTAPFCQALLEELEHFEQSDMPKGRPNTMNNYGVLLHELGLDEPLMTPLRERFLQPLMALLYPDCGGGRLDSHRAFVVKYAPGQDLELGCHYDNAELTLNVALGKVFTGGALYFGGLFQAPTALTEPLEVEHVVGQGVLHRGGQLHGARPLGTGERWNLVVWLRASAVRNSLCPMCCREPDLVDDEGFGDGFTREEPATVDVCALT
inactive: [1] -0.275 | [2] 0.034 | [3] 0.073 | [4] 0.007 | [6] 0.071 | [7] -0.033 | [9] -0.144 | [10] 0.04 | [18] 0.042 | [11] -0.058 | [12] 0.035 | [13] 0.278 | [14] 0.003 | [15] 0.034 | [16] 0.042 | [17] -0.032

NUDT7 (UniProt P0C024)
inactive: [1] 0.023 | [19] -0.092 | [6] 0.05 | [9] 0.115 | [20] 0.03 | [10] 0.004 | [18] 0.248 | [13] -0.23 | [14] 0.165 | [16] 0.011 | [17] -0.157

MRM2 (UniProt Q9UI43)
active: [3] 0.518
inactive: [2] 0.11 | [5] 0.078 | [6] 0.066 | [8] 0.108 | [11] -0.042 | [12] 0 | [14] -0.119 | [15] 0.123

OVCA2 (UniProt Q8WZ82)
inactive: [1] -0.206 | [3] -0.023 | [4] 0.102 | [5] 0.201 | [6] -0.143 | [7] -0.318 | [8] -0.014 | [9] -0.176 | [10] 0.064 | [13] -0.232 | [16] -0.186 | [17] 0.026

MSANTD2 (UniProt Q6P1R3)
inactive: [19] -0.107 | [20] 0.295 | [18] 0.089 | [12] 0.019 | [14] 0.064 | [15] 0.039

MYSM1 (UniProt Q5VVJ2)
UniProt Q5VVJ2, sequence (Q5VVJ2 whole entry, looked up): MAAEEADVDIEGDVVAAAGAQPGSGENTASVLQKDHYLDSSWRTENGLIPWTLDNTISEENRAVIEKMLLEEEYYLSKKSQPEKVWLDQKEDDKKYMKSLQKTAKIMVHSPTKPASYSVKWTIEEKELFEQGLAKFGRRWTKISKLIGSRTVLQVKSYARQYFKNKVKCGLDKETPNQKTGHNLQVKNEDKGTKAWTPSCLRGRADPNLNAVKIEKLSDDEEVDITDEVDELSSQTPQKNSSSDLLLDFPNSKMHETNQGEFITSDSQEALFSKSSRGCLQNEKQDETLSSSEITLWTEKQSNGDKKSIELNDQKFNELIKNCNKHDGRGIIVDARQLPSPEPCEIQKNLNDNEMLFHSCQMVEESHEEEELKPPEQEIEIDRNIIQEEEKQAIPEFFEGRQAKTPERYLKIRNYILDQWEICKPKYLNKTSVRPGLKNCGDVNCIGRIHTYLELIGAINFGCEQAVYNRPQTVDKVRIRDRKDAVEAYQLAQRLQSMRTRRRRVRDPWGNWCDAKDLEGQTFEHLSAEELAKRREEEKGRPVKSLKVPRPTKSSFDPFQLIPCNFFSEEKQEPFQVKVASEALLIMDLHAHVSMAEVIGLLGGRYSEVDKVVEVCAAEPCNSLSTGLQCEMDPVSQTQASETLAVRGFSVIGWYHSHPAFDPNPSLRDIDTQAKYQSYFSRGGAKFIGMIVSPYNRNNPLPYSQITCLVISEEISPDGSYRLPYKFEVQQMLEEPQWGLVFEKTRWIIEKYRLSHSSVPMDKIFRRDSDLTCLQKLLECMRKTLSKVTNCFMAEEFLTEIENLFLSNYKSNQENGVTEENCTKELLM
inactive: [1] -0.063 | [19] -0.007 | [20] 0.067 | [10] -0.091 | [16] -0.045 | [17] 0.128

MT-ND2 (UniProt P03891)
inactive: [1] -0.029 | [2] 0.065 | [3] -0.143 | [4] 0.04 | [5] -0.131 | [6] 0.106 | [7] 0.074 | [8] -0.008 | [9] 0.139 | [10] 0.096 | [11] -0.028 | [12] 0.177 | [13] -0.064 | [14] 0.07 | [15] 0.101 | [16] -0.141 | [17] 0.336

NRGN (UniProt Q92686)
UniProt Q92686, sequence (Q92686 whole entry, looked up): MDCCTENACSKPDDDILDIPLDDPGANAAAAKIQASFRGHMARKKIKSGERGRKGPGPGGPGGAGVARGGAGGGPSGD
inactive: [1] -0.831 | [3] 0.023 | [5] -0.108 | [6] -0.012 | [8] 0.107 | [9] 0.404 | [10] 0.241 | [18] 0.043 | [16] -0.282 | [17] 0
active: [13] 0.891

MOB3B (UniProt Q86TA1)
inactive: [1] 0.355 | [2] -0.087 | [3] -0.24 | [4] -0.001 | [5] 0.04 | [6] 0.384 | [7] -0.011 | [8] -0.033 | [9] 0.067 | [10] -0.078 | [11] 0.098 | [13] 0.039 | [14] -0.025 | [16] 0

NCBP2AS2 (UniProt Q69YL0)
inactive: [19] -0.09 | [2] -0.051 | [3] -0.023 | [4] -0.058 | [6] -0.137 | [7] 0.044 | [8] -0.093 | [9] 0.033 | [20] -0.092 | [11] -0.027 | [12] 0.037 | [13] -0.064 | [14] -0.034 | [15] 0.044
active: [5] -0.42 | [17] -0.48

MXRA7 isoform 3 (UniProt P84157)
inactive: [5] 0.077 | [8] -0.27 | [17] -0.092

NUDT6 (UniProt P53370)
inactive: [1] 0.017 | [2] -0.173 | [4] 0.012 | [5] 0.175 | [6] -0.025 | [7] -0.084 | [8] -0.017 | [10] 0.069 | [18] 0.122 | [11] 0.6 | [12] 0.019 | [14] -0.036 | [15] -0.094 | [16] -0.127 | [17] -0.097

PACRGL (UniProt Q8N7B6)
inactive: [19] 0.056 | [20] -0.074

NIPSNAP2 (UniProt C9J7B1)
inactive: [19] 0.05 | [3] -0.38 | [4] -0.041 | [7] -0.047 | [20] 0

ORC3 (UniProt Q9UBD5)
inactive: [3] -0.167

MOB2 isoform 3 (UniProt Q70IA6)
UniProt Q70IA6, sequence (Q70IA6 whole entry, looked up): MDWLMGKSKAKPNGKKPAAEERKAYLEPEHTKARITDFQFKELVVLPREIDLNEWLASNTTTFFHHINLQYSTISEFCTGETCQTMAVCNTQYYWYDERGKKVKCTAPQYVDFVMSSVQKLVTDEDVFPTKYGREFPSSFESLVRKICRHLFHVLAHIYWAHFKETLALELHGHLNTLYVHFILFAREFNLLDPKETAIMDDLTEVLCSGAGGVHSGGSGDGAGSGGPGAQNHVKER
inactive: [2] 0.205 | [4] -0.066 | [5] -0.184 | [6] 0.051 | [7] 0.02 | [8] 0.025 | [9] 0.06 | [18] -0.166 | [11] 0.044 | [13] -0.093 | [14] -0.1 | [17] -0.025

NDUFA7 (UniProt M0R0N0)
inactive: [19] -0.042 | [20] 0.095

OAF (UniProt Q86UD1)
active: [7] 0.539
inactive: [19] -0.017 | [4] -0.239 | [20] -0.112 | [17] 0.014

NCOA5 (UniProt Q9HCD5)
UniProt Q9HCD5, sequence (Q9HCD5 whole entry, looked up): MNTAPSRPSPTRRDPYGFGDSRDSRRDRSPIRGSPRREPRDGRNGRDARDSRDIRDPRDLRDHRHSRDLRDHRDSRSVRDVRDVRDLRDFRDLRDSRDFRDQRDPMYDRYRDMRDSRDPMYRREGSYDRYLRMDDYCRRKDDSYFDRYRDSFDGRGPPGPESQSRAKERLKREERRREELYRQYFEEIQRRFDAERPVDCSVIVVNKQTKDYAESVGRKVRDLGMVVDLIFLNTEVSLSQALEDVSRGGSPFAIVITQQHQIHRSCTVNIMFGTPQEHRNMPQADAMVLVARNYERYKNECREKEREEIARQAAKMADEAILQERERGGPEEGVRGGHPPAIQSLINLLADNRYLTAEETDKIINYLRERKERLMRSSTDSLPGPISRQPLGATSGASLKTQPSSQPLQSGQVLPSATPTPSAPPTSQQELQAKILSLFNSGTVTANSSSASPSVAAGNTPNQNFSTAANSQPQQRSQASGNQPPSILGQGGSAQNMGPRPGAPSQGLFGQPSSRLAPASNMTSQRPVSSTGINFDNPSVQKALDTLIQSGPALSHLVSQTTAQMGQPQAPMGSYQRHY
inactive: [1] 0.046 | [19] 0.209 | [5] 0.04 | [6] 0.145 | [8] 0.047 | [9] -0.043 | [20] -0.005 | [10] -0.131 | [12] -0.155 | [13] 0.05 | [15] 0.052 | [16] 0.168 | [17] 0.02

MORC2 (UniProt Q9Y6X9)
UniProt Q9Y6X9, sequence (Q9Y6X9 whole entry, looked up): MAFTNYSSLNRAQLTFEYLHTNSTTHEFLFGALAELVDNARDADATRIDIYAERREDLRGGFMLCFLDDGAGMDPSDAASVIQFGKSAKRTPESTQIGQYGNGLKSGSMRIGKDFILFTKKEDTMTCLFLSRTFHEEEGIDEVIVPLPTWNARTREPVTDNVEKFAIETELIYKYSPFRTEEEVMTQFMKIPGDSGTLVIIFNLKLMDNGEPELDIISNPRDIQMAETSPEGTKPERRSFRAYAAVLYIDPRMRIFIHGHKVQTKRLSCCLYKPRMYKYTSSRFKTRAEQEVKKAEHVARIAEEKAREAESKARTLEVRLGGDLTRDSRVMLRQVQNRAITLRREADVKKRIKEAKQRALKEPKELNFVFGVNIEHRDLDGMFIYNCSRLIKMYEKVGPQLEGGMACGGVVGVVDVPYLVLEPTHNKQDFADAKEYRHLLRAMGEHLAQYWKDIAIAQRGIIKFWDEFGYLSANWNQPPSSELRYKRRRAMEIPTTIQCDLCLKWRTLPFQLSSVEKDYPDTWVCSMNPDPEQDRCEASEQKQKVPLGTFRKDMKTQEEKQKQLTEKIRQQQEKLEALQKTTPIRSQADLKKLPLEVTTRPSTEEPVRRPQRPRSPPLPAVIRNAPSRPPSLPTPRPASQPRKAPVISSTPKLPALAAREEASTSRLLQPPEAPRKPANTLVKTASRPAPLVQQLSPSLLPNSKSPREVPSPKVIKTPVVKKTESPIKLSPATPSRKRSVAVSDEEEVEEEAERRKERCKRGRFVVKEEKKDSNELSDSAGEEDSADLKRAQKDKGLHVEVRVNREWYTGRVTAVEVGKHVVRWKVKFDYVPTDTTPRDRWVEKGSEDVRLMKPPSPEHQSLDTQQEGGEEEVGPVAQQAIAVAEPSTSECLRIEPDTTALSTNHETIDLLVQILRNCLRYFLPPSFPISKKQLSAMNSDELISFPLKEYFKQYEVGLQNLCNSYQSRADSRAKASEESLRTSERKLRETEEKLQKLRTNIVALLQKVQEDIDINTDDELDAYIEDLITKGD
inactive: [1] 0.195 | [3] -0.018 | [4] -0.012 | [5] 0.134 | [7] -0.013 | [8] -0.118 | [10] 0.027 | [18] 0.065 | [16] -0.042

OSBPL2 (UniProt Q9H1P3)
active: [8] 1.57
inactive: [2] 0.085 | [4] -0.019 | [5] -0.187 | [7] -0.042 | [11] 0.124

NEU3 isoform 2 (UniProt Q9UQ49)
inactive: [19] -0.286 | [5] 0.301 | [8] -0.126 | [20] 0.062

NA (UniProt B2RBV5)
UniProt B2RBV5, sequence (B2RBV5 whole entry, looked up): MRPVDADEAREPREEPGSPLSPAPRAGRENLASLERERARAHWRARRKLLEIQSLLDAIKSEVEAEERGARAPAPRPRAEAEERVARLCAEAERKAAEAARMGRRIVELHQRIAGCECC
inactive: [19] 0.081 | [4] -0.043 | [5] 0.001 | [6] -0.33 | [7] 0.028 | [8] -0.243 | [9] 0.061 | [20] -0.027 | [18] 0.064 | [13] 0

NKTR (UniProt P30414)
UniProt P30414, sequence (P30414 whole entry, looked up): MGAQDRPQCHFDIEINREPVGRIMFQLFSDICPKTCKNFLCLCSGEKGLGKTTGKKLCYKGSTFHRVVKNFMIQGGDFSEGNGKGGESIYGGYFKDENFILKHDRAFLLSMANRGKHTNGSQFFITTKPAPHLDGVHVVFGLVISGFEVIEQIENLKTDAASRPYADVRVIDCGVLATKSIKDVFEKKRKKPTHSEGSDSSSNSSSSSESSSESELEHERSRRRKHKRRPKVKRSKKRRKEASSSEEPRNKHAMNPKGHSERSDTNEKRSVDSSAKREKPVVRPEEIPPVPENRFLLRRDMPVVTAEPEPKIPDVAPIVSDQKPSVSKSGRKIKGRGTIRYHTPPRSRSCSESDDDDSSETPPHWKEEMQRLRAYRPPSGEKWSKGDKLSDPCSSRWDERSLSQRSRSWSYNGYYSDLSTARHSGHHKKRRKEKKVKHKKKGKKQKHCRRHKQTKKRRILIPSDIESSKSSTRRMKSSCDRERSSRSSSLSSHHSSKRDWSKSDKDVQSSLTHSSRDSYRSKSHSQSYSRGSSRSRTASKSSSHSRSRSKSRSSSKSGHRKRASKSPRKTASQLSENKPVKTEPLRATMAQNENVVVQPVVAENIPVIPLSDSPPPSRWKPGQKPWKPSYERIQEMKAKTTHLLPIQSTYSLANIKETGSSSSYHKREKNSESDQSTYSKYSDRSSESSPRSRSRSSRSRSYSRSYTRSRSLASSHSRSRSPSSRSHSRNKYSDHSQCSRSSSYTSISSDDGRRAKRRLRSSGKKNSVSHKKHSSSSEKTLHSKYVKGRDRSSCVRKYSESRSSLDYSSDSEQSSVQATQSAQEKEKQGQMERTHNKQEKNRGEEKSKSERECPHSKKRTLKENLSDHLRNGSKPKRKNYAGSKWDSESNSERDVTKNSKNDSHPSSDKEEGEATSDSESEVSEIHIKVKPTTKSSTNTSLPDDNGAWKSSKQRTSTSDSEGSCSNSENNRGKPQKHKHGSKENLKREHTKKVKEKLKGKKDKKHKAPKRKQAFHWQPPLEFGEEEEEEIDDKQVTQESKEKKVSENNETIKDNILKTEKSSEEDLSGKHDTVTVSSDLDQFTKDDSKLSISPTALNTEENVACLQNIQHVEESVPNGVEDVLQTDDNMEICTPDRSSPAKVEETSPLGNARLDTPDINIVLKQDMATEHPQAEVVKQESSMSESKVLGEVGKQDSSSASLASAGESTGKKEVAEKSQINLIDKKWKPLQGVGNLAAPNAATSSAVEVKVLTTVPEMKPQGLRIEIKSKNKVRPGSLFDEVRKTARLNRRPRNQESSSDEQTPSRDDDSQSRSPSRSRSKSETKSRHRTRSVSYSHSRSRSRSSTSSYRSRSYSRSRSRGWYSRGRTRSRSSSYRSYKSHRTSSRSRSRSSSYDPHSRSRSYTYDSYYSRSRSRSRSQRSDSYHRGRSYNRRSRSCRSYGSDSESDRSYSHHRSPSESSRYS
inactive: [4] 0.064 | [5] 0.295 | [7] 0.109 | [8] -0.173

NKAP (UniProt Q8N5F7)
inactive: [1] -0.005 | [2] 0.112 | [3] 0.115 | [4] 0.037 | [5] -0.051 | [6] -0.029 | [7] -0.13 | [8] 0.09 | [9] -0.013 | [10] -0.113 | [18] -0.118 | [11] 0.013 | [12] 0.016 | [13] 0.041 | [14] 0.039 | [15] -0.034 | [16] 0.042 | [17] 0.001

NA, A0A494C071
active: [10] -0.887
inactive: [1] -0.265 | [2] -0.011 | [3] -0.392 | [4] 0.016 | [6] 0.367 | [7] 0.143 | [9] 0.277 | [18] 0.137 | [11] 0.043 | [12] 0.007 | [13] -0.352 | [14] -0.152 | [15] -0.102 | [16] 0.104

NA (UniProt J3KR12)
inactive: [1] 0.123 | [4] -0.116 | [6] -0.134 | [7] 0.077 | [10] 0.251 | [18] 0.061 | [16] -0.017 | [17] 0.006
